The record followed here is PubChem BioAssay AID1053180 (Broad Institute, 2014).

Several values for one entry are separate records, joined by “and”; a condition that tells them apart may be missing. Equal values may be shown once. In all, about 9,600 compounds went through this assay and about 20 (0.2%) were called active. This is one part of a sample in which actives are shown more often than they occur.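 How the source made its calls: active means highest normalized replicate activity of 15 or more, or at least half the replicates reach 15 or more; inactive means neither condition met.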 Some compounds were tested as several samples or in several runs, with calls that do not always agree.

The test is described as follows: Pax4 mRNA upregulation in alpha cells – RT-PCR, mouse alpha TC1 cells, single point, primary screen (AID 1053180).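 Further: Pax4 Ct normalized to GAPDH with activation seen as lower delta delta Ct; plate controls were plate neutral control wells for no effect and Pax4 plasmid positive control for full effect.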 Conditions: Pax4 mRNA qPCR, 6 days, at 10 µM, stronger effect = higher value, 100% = Pax4 plasmid added at qPCR. (Real-time PCR tracks product formation cycle by cycle.)
Consider `C/C=C/c1ccc(C2[C@@H]3CN(C(=O)Nc4ccc(C(F)(F)F)cc4)C[C@H]2N3)cc1` (stereo partly drawn), for which the activation is 32.9% (active) and 0.0565% (inactive).
As for `C[C@@H](NC(=O)C[C@H]1CC[C@@H]2[C@@H](COc3ccc(NC(=O)C4CCOCC4)cc3C(=O)N2C)O1)c1ccccc1`, the activation was 0.0015% (inactive).
The value for `O=S(=O)(c1ccc(F)cc1)N1CCCCN2[C@H](CO)[C@H](c3ccc(-c4cncnc4)cc3)[C@H]2C1` was 0.001% (inactive); that for `O=C(C[C@@H]1C[C@@H]2c3cc(NC(=O)c4ccc5c(c4)OCO5)ccc3O[C@@H]2[C@H](CO)O1)NCCN1CCCCC1` was -0.001% (inactive); that for `COc1ccccc1NC(=O)N1CC(=O)N2[C@H](CO)[C@@H](c3ccc(C#CC(C)C)cc3)[C@@H]2C1` was 0.007% (inactive).
For `CO[C@H]1CN(C)C(=O)c2cc(NC(=O)C3CCOCC3)ccc2OC[C@H](C)NC[C@@H]1C`, the activation is 0.0005% (inactive).
Take `Cc1ccc(S(=O)(=O)N(C)C[C@@H]2OCCCC[C@@H](C)Oc3ccc(NC(=O)c4ccncc4)cc3C(=O)N([C@@H](C)CO)C[C@H]2C)cc1`: the activation was 0% (inactive).
The value for `Cc1cccc(-c2ccc(C3[C@@H]4CN(C(=O)Nc5ccc(F)cc5)C[C@H]3N4)cc2)c1` (stereo partly drawn) was 0.272% (inactive); that for `C[C@@H]1CCCCO[C@@H](CN(C)CC2CCCCC2)[C@H](C)CN([C@H](C)CO)C(=O)c2cc(NS(C)(=O)=O)ccc2O1` was -0.001% (inactive).
The result for `N#Cc1cccc(-c2ccc(C3[C@@H]4CNC[C@H]3N4)cc2)c1` (stereo partly drawn) reads 0.0045% (inactive).
The value for `COc1ccc2c3c(n(C)c2c1)[C@@H](CO)N(CC1CC1)CC31CN(C(=O)c2ccc3c(c2)OCO3)C1` was 8.42% (active); that for `CN(C)C(=O)c1ccc(-c2ccc([C@@H]3[C@@H](CO)N4C(=O)CN(C(=O)CC5CC5)C[C@H]34)cc2)cc1` was 0.005% (inactive); that for `O=C(C[C@H]1CC[C@@H]2[C@H](COC[C@@H](O)CN2S(=O)(=O)c2cccc(Cl)c2)O1)N1CCOCC1` was 0% (inactive).
On to `CCS(=O)(=O)Nc1ccc2c(c1)C(=O)N(C)[C@H]1CC[C@H](CC(=O)NCCCN3CCOCC3)O[C@H]1CO2`, for which the activation is 0% (inactive).
The value for `C[C@@H]1CN([C@H](C)CO)C(=O)c2ccccc2-c2ccccc2CO[C@@H]1CN(C)Cc1ccc2c(c1)OCCN2C` was 0.075% (inactive); that for `COc1ccc(NC(=O)N[C@H]2CC[C@@H](CCNC(=O)CN3CCOCC3)O[C@H]2CO)cc1` was 0.002% (inactive); that for `C[C@H]1CN([C@@H](C)CO)C(=O)Cc2cc(NC(=O)C3CCCCC3)ccc2O[C@H]1CN(C)Cc1ccc(Cl)c(Cl)c1` was 0.106% (inactive).
For `CNC[C@H]1Oc2cc(C#Cc3ccccc3OC)ccc2S(=O)(=O)N([C@@H](C)CO)C[C@@H]1C`, the activation was 0.371% (inactive).
As for `C/C=C/c1ccc(C2[C@H]3CNC[C@@H]2N3C(=O)Nc2ccc(C(F)(F)F)cc2)cc1` (stereo partly drawn), the activation is 0.016% (inactive) and 0.0105% (inactive).
The result for `COc1ccccc1NC(=O)N1C[C@@H]2N[C@H](C1)C2c1ccc(-c2cccc(C#N)c2)cc1` (stereo partly drawn) reads 0.02% (inactive) and 0.24% (inactive).
The value for `COc1ccc(S(=O)(=O)N2C[C@H](O)COC[C@@H]3O[C@@H](CC(=O)N[C@H]4CCN(Cc5ccccc5)C4)CC[C@H]32)cc1` was -0.0135% (inactive); that for `CC(C)NC(=O)Nc1ccc2c(c1)C(=O)N([C@H](C)CO)C[C@H](C)[C@@H](CN(C)C(=O)C1CCCCC1)OCCCC[C@H](C)O2` was -0.0015% (inactive); that for `CN1CCN(C(=O)C[C@H]2C[C@H]3c4cc(NS(C)(=O)=O)ccc4O[C@H]3[C@H](CO)O2)CC1` was 0% (inactive).
`COc1ccc2c3c([nH]c2c1)[C@@H](CO)NCC31CN(Cc2cc(F)ccc2F)C1`: the activation was 0.0025% (inactive).
On to `C[C@H](CO)N1C[C@H](C)[C@@H](CN(C)Cc2ccc(-c3ccccc3)cc2)Oc2c(NS(C)(=O)=O)cccc2C1=O`, for which the activation was -0.001% (inactive).
The result for `CN(C)C(=O)c1ccc(-c2ccc([C@H]3[C@H](C#N)N(C(=O)C4CC4)[C@H]3CO)cc2)cc1` reads 0.0005% (inactive).
As for `CCCNC(=O)[C@H]1[C@H](CO)[C@H]2Cn3c(ccc(/C=C/c4ccccc4)c3=O)[C@H]2N1CC1CC1`, the activation was 0% (inactive).
In the case of `COc1cccc(S(=O)(=O)N[C@H]2CC[C@@H](CC(=O)NC3Cc4ccccc4C3)O[C@@H]2CO)c1`, the activation was 0.0015% (inactive).
The result for `C[C@@H]1CCCCO[C@H](CN(C)Cc2ccncc2)[C@H](C)CN([C@@H](C)CO)C(=O)c2cc(NC(=O)Cc3ccccc3)ccc2O1` reads -0.0005% (inactive).
On to `CCCC(=O)N1CC2(C1)CN(C(=O)c1ccc(F)cc1)[C@H](CO)c1[nH]c3cc(OC)ccc3c12`, for which the activation is 0.003% (inactive).
The value for `COc1ccc2c3c([nH]c2c1)[C@H](CO)N(Cc1ccccc1F)CC31CN(CC2CC2)C1` was 0.011% (inactive).
As for `CC(C)CN(C[C@H]1N[C@H](CO)[C@@H]1c1ccccc1)C(=O)C1CCCCC1`, the activation is 0% (inactive).
As for `O=C(CN1CCOCC1)N1CC[C@@H]2[C@@H](CO)Nc3ccc(-c4ccccc4F)cc3[C@@H]21`, the activation was 0.001% (inactive).
The result for `COc1cccc(-c2ccc3c(c2)[C@@H]2[C@@H](CCN2S(=O)(=O)C2=NC(C)C=N2)[C@H](CO)N3C)c1` (stereo partly drawn) reads 0.001% (inactive); that for `CO[C@@H](CN(C)C(=O)c1ccc2c(c1)OCO2)[C@@H](C)CN([C@H](C)CO)S(=O)(=O)c1ccc(Cl)cc1`, 0.019% (inactive); that for `COc1cccc(-c2cccc(-c3nc(C(=O)O)cc4c3[C@H](CCO)N(S(=O)C(C)(C)C)C4)c2)c1` (stereo partly drawn), 0.001% (inactive).
In the case of `C[C@H]1CNC(=O)[C@H](Cc2ccc(C(F)(F)F)cc2)CCn2nncc2COC1`, the activation is 2.47% (inactive).
On to `COCC(=O)N1CC(=O)N2[C@H](CO)[C@H](c3ccc(-c4ccccc4F)cc3)[C@@H]2C1`, for which the activation was 0% (inactive).
In the case of `Cc1nn(C)cc1NC(=O)C[C@@H]1CC[C@@H]2[C@H](COc3ccc(NC(=O)c4cccc(F)c4)cc3C(=O)N2C)O1`, the activation was 0.0015% (inactive).
The value for `CO[C@H]1CC[C@@H]2CCOc3c(C#N)cccc3C(=O)N(C)C[C@@H](OC)[C@@H](C)C(=O)N(C)C[C@H]1O2` was -0.0005% (inactive); that for `Cc1noc(C)c1S(=O)(=O)N(C)C[C@@H]1Oc2c(NC(=O)c3ccc(-c4nccs4)cc3)cccc2C(=O)N([C@@H](C)CO)C[C@H]1C` was -0.0005% (inactive).
The result for `C[C@@H]1CCCCO[C@H](CN(C)C(=O)Nc2ccc3c(c2)OCO3)[C@H](C)CN([C@H](C)CO)C(=O)c2cc(NS(=O)(=O)c3ccc(F)cc3)ccc2O1` reads 0.0035% (inactive).
The result for `O=C(C[C@H]1CC[C@H]2[C@@H](COC[C@H](O)CN2Cc2ccc3c(c2)OCO3)O1)N1CCCCC1` reads 0.0435% (inactive).
For the molecule `C[C@@H]1CN([C@H](C)CO)C(=O)CCCn2nncc2CO[C@@H]1CN(C)Cc1ccccc1C(=O)O`, the activation is -0.0005% (inactive).
The value for `COCC(=O)Nc1ccc2c(c1)[C@H]1C[C@@H](CC(=O)N[C@@H](C)c3ccccc3)O[C@@H](CO)[C@H]1O2` was 0.004% (inactive); that for `CCS(=O)(=O)Nc1ccc2c(c1)C(=O)N(C)C[C@H](OC)[C@@H](C)CN(C(=O)c1ccc3c(c1)OCO3)[C@@H](C)CO2` was 0% (inactive); that for `COCCN(C[C@H]1N[C@H](CO)[C@@H]1c1ccccc1)C(=O)NC1CCCC1` was 0.002% (inactive).
The result for `O=C(Nc1ccc2c(c1)[C@@H]1C[C@@H](CC(=O)N3CCCCC3)O[C@H](CO)[C@@H]1O2)NC1CCCCC1` reads 0.012% (inactive); that for `O=C(C[C@@H]1C[C@H]2c3cc(NC(=O)NC4CCCC4)ccc3O[C@H]2[C@H](CO)O1)NCc1ccccc1F`, 0.02% (inactive).
For `C[C@H](CO)N1C[C@H](C)[C@@H](CN(C)C(=O)c2ccc3ccn(C)c3c2)OCc2cnnn2CCCC1=O`, the activation was 0.0015% (inactive).
The value for `N#C[C@H]1[C@@H](c2ccccc2-c2cccc(F)c2)[C@H](CO)N1C(=O)CN1CCOCC1` was 0.006% (inactive).
For the molecule `CN1c2ccc(-c3ccc(C#N)cc3)cc2[C@H]2[C@H](CCN2S(=O)(=O)c2ccc(F)cc2)[C@@H]1CO`, the activation is 0.036% (inactive).
The value for `CNC[C@@H]1Oc2cc(C#Cc3ccccc3OC)ccc2S(=O)(=O)N([C@H](C)CO)C[C@H]1C` was 10.4% (active); that for `C[C@H]1CN([C@@H](C)CO)C(=O)Cc2cc(NS(=O)(=O)c3ccc(Cl)cc3)ccc2O[C@H]1CN(C)C(=O)Nc1ccc(C(F)(F)F)cc1` was -0.003% (inactive).
The result for `CCCN(C)C[C@H]1OCCCC[C@@H](C)Oc2ccc(NC(=O)CCCN(C)C)cc2C(=O)N([C@H](C)CO)C[C@@H]1C` reads 0.002% (inactive); that for `O=C(C[C@@H]1CC[C@H](NC(=O)c2ccc3c(c2)OCO3)[C@@H](CO)O1)NCc1ccc(Oc2ccccc2)cc1`, 0.006% (inactive).
The result for `c1cc(-c2ccc(C3[C@@H]4CN(Cc5nccs5)C[C@H]3N4)cc2)ccn1` (stereo partly drawn) reads 0.0255% (inactive); that for `COc1ccc2c3c(n(C)c2c1)[C@H](CO)N(S(=O)(=O)c1ccc(C)cc1)CC31CCN(C)CC1`, 0.052% (inactive); that for `CN1C(=O)c2cc(NC(=O)C3CCOCC3)ccc2OC[C@@H]2O[C@H](CC(=O)NCCc3ccncc3)CC[C@H]21`, 0.0015% (inactive).
As for `COc1ccc(CN2[C@@H]3CN(C(=O)NC(C)C)c4ccccc4[C@@H]3[C@@H]2CO)cc1`, the activation is -0.0005% (inactive).
The value for `N#Cc1ccc(-c2ccc([C@@H]3[C@@H]4CN(Cc5cocn5)C[C@H]3N4)cc2)cc1` was 0.128% (inactive); that for `COCC(=O)N1[C@@H](C#N)[C@@H](c2ccccc2C2=CCCC2)[C@@H]1CO` was 0.01% (inactive); that for `COc1ccc(C(=O)N2C[C@H]3[C@@H](c4ccccc42)[C@@H](CO)N3C(=O)Cc2ccccn2)cc1` was 0% (inactive).
